Cycloheximide cs – affects cycloheximide protein synthesis inhibition readout, counter-screen; max response, %; cell reporter, cycloheximide protein synthesis inhibition counterscreen; 300,000 tested, 12% active; in the data active = max response mostly above about 13%, no sharp cut-off; inactive = mostly below about 14%; also: read at 38.3 µM for the half of the compounds with a filed dose; 0% is about no effect
AMA1-RON2 inh – AMA1-RON2 (P. falciparum) interaction inhibition; AlphaScreen AMA1-biotinylated RON2 peptide binding; Potency, µM (top dose mostly 58.2 µM), inactives show top-dose activity change, negative = inhibition, usual class: inhibitors; 360,000 tested, 0.2% active; AID 720542;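 also: potency is read from the fitted curve at half-maximal effect; 0% = vehicle wells and -100% = peptide control; nearly all actives have a fitted effect of over 45% in size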
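AMA1 (3D7) with his tag at 25 nM final met compounds first, then biotinylated RON2 peptide at 25 nM; detection used donor plus acceptor beads, 10 µg/mL apiece, read by AlphaScreen after 30 min at room temperature.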
AmpC detergent – blocks E. coli AmpC beta-lactamase in detergent assay; P00811; AmpC hydrolysis of nitrocefin, absorbance 480 nm, 0.01% Triton; Potency, µM (doses to about 114 µM), without a hit: at the highest dose activity change, negative = inhibition, actives largely listed as inhibitors; 370,000 tested, 0.041% active;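 also: potency is read from the fitted curve at half-maximal effect; 0% = no-compound wells and -100% = no-enzyme wells; nearly all actives have a fitted effect of over 25% in size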
Target sequence (P00811 whole entry, looked up): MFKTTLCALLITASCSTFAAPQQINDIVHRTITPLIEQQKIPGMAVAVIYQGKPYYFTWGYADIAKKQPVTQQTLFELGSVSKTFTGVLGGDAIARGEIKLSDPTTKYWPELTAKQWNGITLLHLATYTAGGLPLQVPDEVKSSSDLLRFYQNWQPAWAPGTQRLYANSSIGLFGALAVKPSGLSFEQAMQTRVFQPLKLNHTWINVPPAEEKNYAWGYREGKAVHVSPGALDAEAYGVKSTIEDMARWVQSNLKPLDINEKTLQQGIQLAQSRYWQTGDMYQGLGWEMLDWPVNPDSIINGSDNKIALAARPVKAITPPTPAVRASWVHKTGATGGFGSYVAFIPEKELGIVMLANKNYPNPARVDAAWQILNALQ
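AmpC (5.3 nM in the dispensed reagent) in 20 mM phosphate pH 7.0 with 0.01% (detergent screen) or 0.0001% Triton X-100 was preincubated with compounds for 15 min at room temperature. Nitrocefin was then added from an 800 uM solution, and hydrolysis was followed at 480 nm.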
AmpC inh no detg – blocks E. coli AmpC beta-lactamase in detergent-free assay; P00811; AmpC nitrocefin hydrolysis, absorbance 480 nm, 0.0001% Triton; Potency, µM (series often up to 57.1 µM), inactives show at the highest dose activity change, negative = inhibition, usual class: inhibitors; 330,000 tested, 0.52% active;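 also: potency is read from the fitted curve at half-maximal effect; plate controls were no compound for no effect and no enzyme for full effect; nearly all actives have a fitted effect of over 20% in size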
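20 mM phosphate pH 7.0 + 0.01% (detergent screen) or 0.0001% Triton X-100; 5.3 nM AmpC reagent; cpd preinc 15 min RT; nitrocefin (800 uM stock) to start; A480 q20 s × 4 min; Activity was normalised to no-enzyme and no-compound control wells.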
Shiga toxin inh – blocks Shiga toxin action in Vero cells | Vero cells, Shiga toxin protein synthesis inhibition reporter | inhibition, % at 38.7 µM | 290,000 tested, 9.2% active; in the data active = inhibition mostly above about 28%, no sharp cut-off; inactive = mostly below about 43%; also: 0% is about no effect
SARS PLpro yeast – inhibitors of SARS-CoV papain-like protease in yeast; 330,000 tested, 0.19% active; S. cerevisiae expressing SARS-CoV PLpro, growth rescue; Potency, µM (highest dose often 32.9 µM), without a hit: at the highest dose activity, positive = growth rescue, most hits filed as activators; AID 485353; calls by dose curve; also: potency is read from the fitted curve at half-maximal effect; 0% is about no effect; nearly all actives have a fitted effect of over 55% in size
The depositor's hits bear a star; u = inconclusive; x = not tested or not shown; + = active, no number. This excerpt belongs to a sample that is enriched for hits. Unless noted, calls follow the shape of the dose curve; as a rule, active = well fitted curve in the direction sought with a large enough effect; inconclusive = small, poorly fitted or top-dose-only effect, or another doubt; inactive = no such curve, though single readings can be large; an effect the other way counts as inactive or inconclusive.

SMILES	Cycloheximide cs	AMA1-RON2 inh	AmpC detergent	AmpC inh no detg	Shiga toxin inh	SARS PLpro yeast
COc1ccccc1-c1nnc(SCC(=O)O)n1-c1ccccc1	-2	-11%	-1%	-3%	2	0%
Cc1nc2ccc(NC(=O)N(C)c3ccccc3)cc2s1	40*	-14%	u	-1%	55*	5%
Cc1cc(C(=O)Cn2nc(C(=O)O)c3ccccc3c2=O)c(C)n1CCc1ccc(F)cc1	20*	-27%	9%	-37%	19	1%
CC(=O)NN1C(=O)/C(=C/c2ccc(Br)o2)SC1=S	-1	32µM*	-14%	-17%	-10	24%
COc1ccc(N=C2SCC(=O)N2c2ccc(OC)cc2)cc1	10	2%	u	-9%	-9	10%
O=C(O)CCc1ccc(-c2ccc(Br)cc2)n1-c1cccc(O)c1	32*	-15%	0%	-39%	87*	-1%
CC(=O)c1sc(NC(=O)C2CC(=O)N(Cc3ccccc3)C2)nc1-c1ccccc1 (stereo not given)	x	-15%	0%	98%	x	-5%
Cc1ccc(SCC(=O)NCCSC(C)(C)C)cc1	29*	2%	7%	0%	35	3%
CC(C)(C)S(=O)(=O)c1cnc2c(-c3ccc(Cl)cc3)cnn2c1N	-4	-4%	-3%	-9%	-6	-2%
COc1cc(/C=N/Nc2nc(C)cc(=O)[nH]2)cc(OC)c1O	-3	75%	-10%	-12%	-3	0%
COc1ccccc1C(=O)NNC(=O)c1cccc(Br)c1	35*	68%	u	-14%	x	-6%
CC1(C(=O)N2CCN(C(=O)c3ccco3)CC2)CCN1Cc1ccccc1OC(F)F (stereo not given)	x	23%	x	x	x	x
OC(CN1CCN(c2ccccc2Cl)CC1)c1ccccc1 (stereo not given)	9	0%	u	-16%	-8	0%
CCCc1cc(=O)[nH]c2nnc(SC(C)CC)n12 (stereo not given)	x	x	2%	x	x	x
COC(=O)c1sccc1NC(=O)Nc1ccc(OC)cc1	35*	-3%	-14%	-30%	108*	-15%
CN(C(=O)CSc1nnc(Nc2ccccc2)s1)c1c(N)n(Cc2ccccc2)c(=O)[nH]c1=O	29*	9%	-4%	-3%	97	-5%
CN1CCN(c2nc(-c3ccc(C(C)(C)C)cc3)nc3ccccc23)CC1	57*	-8%	-5%	21%	59*	1%
Cc1ccc2nc(-c3ccc(NC(=S)NCC(C)(C)CN(C)C)cc3)sc2c1	x	-3%	x	x	x	x
O=C(N/N=C/c1cccc([N+](=O)[O-])c1O)C(O)(c1ccccc1)c1ccccc1	-4	70%	-1%	-58%	-10	4%
CN(Cc1cccc2cnccc12)C(=O)CCc1nnc(CCc2ccccc2)o1	37*	6%	4%	47%	47*	0%
O=C(c1cc(=O)[nH]c2ccccc12)N1CCc2ccccc2C1	0	-7%	-1%	-13%	-13	-1%
O=C1CS/C(=N/N=C/c2ccccc2)N1c1ccc(O)cc1	-1	8%	u	-11%	7	5%
COc1ccc(OCc2ccc(C(=O)O)cc2)cc1	18*	15%	-4%	-18%	60	-12%
COc1ccc(OCc2cc(C(=O)NC(C)c3cnn(C)c3)no2)c(Cl)c1 (stereo not given)	38*	-4%	3%	92%	47*	3%
N/C(=N/OC(=O)c1ccccc1Cl)c1ncc([N+](=O)[O-])s1	35*	-29%	-2%	-29%	68*	-20%
SMILES	Cycloheximide cs	AMA1-RON2 inh	AmpC detergent	AmpC inh no detg	Shiga toxin inh	SARS PLpro yeast
CCOC(=O)N1CCc2[nH]c3ccc(C)cc3c2C1	6	40µM*	4%	24%	-4	1%
CCOC(=O)c1sc(NN=C(C(=O)OC)C(=O)OC)c(C(=O)OCC)c1C	7	-21%	10%	-1%	32*	-6%
N#CCC(=O)Nc1ccc(C(=O)OCC(=O)N=c2sccn2Cc2ccccc2Cl)cc1	x	4%	-14%	10µM*	x	3%
O=C(Nc1ccc(Cl)cc1)N1CCCC1	14*	-2%	-9%	-5%	36	-22%
O=S(=O)(Nc1ccncc1)c1cc(Cl)ccc1Cl	-2	3%	-8%	-9%	5	3%
COc1ccc(-c2ccc(CCC(=O)O)n2-c2ccccc2OC)cc1	8	-9%	-1%	-17%	-8	5%
CC(C)c1ccc(N(CC(=O)NCc2ccco2)C(=O)CCC(=O)Nc2ccccn2)cc1	11*	-3%	1%	46%	51*	-1%
CSc1nc(-c2ccccc2)c(C#N)c(=O)[nH]1	-4	18%	-12%	-15%	-10	-1%
COc1ccc(NC(=O)C(=O)NNC(=O)c2cccs2)cc1	15*	63%	-6%	-7%	10	-30%
N#Cc1c(NC(=O)c2cc(C3CC3)on2)sc2c1CCC2	1	0%	u	-27%	-3	-14%
CC(C(=O)Nc1ccc2c(c1)OCCO2)N1Cc2ccccc2C1=O (stereo not given)	21*	2%	-3%	-7%	31	14%
CCOc1ccc2nc(N3CCC(C(=O)Nc4nnc(CC)s4)CC3)sc2c1	81*	-9%	-14%	7%	167*	-1%
CC(OC(=O)CCc1nc2ccccc2c(=O)[nH]1)C(=O)NC1CCCC1 (stereo not given)	-1	-4%	-4%	-22%	-3	10%
CCOC(=O)c1cc(C#N)c(Oc2cccc(C(F)(F)F)c2)nc1-c1ccccc1	0	32%	5%	-13%	25	5%
Cc1[nH]c2ccccc2c1/C=C(\C#N)S(=O)(=O)c1ccccc1	-2	-17%	-16%	-22%	-7	6%
O=C(Nc1cccc(O)c1)c1noc2c1CCCCC2	22	-1%	-10%	-23%	-8	-16%
CCOc1ccc2nc(SC3CC(=O)N(c4ccc(C)cc4)C3=O)sc2c1 (stereo not given)	2	17%	0%	-6%	-5	-16%
Cc1ccc2[nH]cc(CCNC(=O)Nc3ccccc3)c2c1	12*	-11%	0%	-35%	-9	3%
CC1CCC(NC(=O)c2ccc3c(c2)OCO3)CC1 (stereo not given)	43*	-6%	6%	-22%	53*	1%
COc1ccc(-c2nnn(CC(=O)Nc3ccc4c(c3)OCCO4)n2)cc1OC	x	-4%	u	-9%	x	-4%
CC(C)c1ccc(NC2CCCN(C(=O)c3ccco3)C2)cc1 (stereo not given)	13*	-7%	-4%	34%	43	-4%
COc1ccc(C)cc1NC(=S)N1CCN(c2ccccn2)CC1	35*	1%	u	-4%	62*	-23%
CCOC(=O)c1sc(NC(=O)CSc2nccc(C)n2)nc1C	1	-6%	0%	-11%	23	-1%
CCCN(CC(=O)Nc1cc(Cl)ccc1Cl)C(=O)/C=C/c1cc(OC)ccc1OC	x	32%	x	-21%	x	-8%
